Source: PubChem BioAssay (The Scripps Research Institute Molecular Screening Center)
Most compounds without a hit are left out; they make up all but 4.5% or so of the library.
ssDAF12 agonist: S. stercoralis DAF-12 nuclear receptor activators, primary screen, cell-based, luminescence, HEK293, GRIP1 co-expression, lit1-tk-luc; Nuclear hormone receptor DAF-12 (Strongyloides stercoralis); HEK293 ssDAF-12/GRIP1 lit1-tk-luc reporter; % of 3 µM dafachronic acid response; activation, % at 6.8 µM; 370,000 compounds, 1% hits; AID 652126, 2013;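 active means activation above the mean over all tested compounds plus 3 SD, cut at about 0.9% in these data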
hcDAF12 agonist: H. contortus DAF-12 nuclear receptor activators, primary screen, cell-based, luminescence, HEK293, lit1-tk-luc reporter; HEK293 hcDAF-12 lit1-tk-luc reporter; 0% DMSO, 100% Δ7-dafachronic acid; activation, % at 6.8 µM; 370,000 compounds, 1.4% hits;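 active means activation above the mean of all tested compounds plus 3 SD, cut at about 5.5% in these data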
DAX1 inh-1: DAX1 (NR0B1) inhibitors on StAR promoter, primary screen, cell-based, luminescence, SF-1 (NR5A1), full-length DAX-1 | inhibition, % at 6.8 µM | 370,000 compounds, 1.1% hits | HEK293T StAR-luciferase reporter, SF-1/DAX-1 repression relief;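 active means inhibition above the mean over all tested compounds plus 3 SD, cut at about 3.6% in these data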;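 further: higher inhibition means more luminescence from relief of DAX-1 repression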
GAA850 FXN act: FXN promoter activators, primary screen, cell-based, luciferase luminescence, HEK293 lucGAA850 | HEK293 lucGAA850 FXN promoter luciferase reporter, 24 h; percent of 10 µM SAHA response | 360,000 compounds, 0.56% hits | activation, % at 6 µM;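 active means activation above the average of all compounds screened plus 3 SD, cutoff fixed separately per campaign, cut at about 7.5% in these data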
DAX1 inh-2: DAX1 (NR0B1) inhibitors, primary screen, cell-based, HEK293, Gal4-DAX1, luciferase luminescence; Nuclear receptor subfamily 0 group B member 1 (Homo sapiens), P51843; HEK293 Gal4-DAX1 luciferase reporter; inhibition, % at 6.75 µM; 340,000 compounds, 0.99% hits; AID 504766, 2011;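 active means inhibition above the mean over all tested compounds plus 3 SD, cut at about 4.2% in these data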;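 further: inhibition shows as a rise in luminescence from relieved DAX1 repression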
Target sequence (P51843 207-470 limits assumed): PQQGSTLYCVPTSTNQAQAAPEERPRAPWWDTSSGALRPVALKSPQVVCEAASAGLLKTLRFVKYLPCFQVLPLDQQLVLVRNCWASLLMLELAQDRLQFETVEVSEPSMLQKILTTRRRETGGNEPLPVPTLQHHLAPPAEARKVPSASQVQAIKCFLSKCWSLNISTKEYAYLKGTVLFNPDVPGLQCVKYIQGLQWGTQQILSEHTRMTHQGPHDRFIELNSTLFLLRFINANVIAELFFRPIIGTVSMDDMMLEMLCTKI
hgDAF12 agonist: H. glycines DAF-12 receptor agonists, primary screen, cell-based, luminescence, HEK293, GAL4 fusion, UAS-luciferase; Nuclear hormone receptor DAF-12 (Heterodera glycines), GAL4 fusion; HEK293 GAL4-hgDAF12 UAS-luciferase reporter, agonist luminescence; normalized to butyrate control; activation, % at 6.8 µM; 370,000 compounds, 1.8% hits; AID 687014, 2013;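 active means activation above a cutoff set at the mean of all screened compounds plus 3 SD, cut at about 10% in these data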
DAX1 inh confirm: DAX1 (NR0B1) inhibitors relieving SF-1 repression, confirmation, cell-based, luminescence, HEK293T, full-length DAX-1, SF-1 activated StAR promoter | inhibition, % at 6.8 µM | 2,400 compounds, 87% hits | HEK293T StAR-promoter luciferase reporter, SF-1/DAX-1 repression | AID 652134, 2013 | shares compounds with DAX1 inh-1;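 active means inhibition above the average of every tested compound plus 3 SD, cut at about 3.8% in these data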
SF1 AF2mut Luc: StAR reporter signal changes without DAX1, counter-screen for DAX1 inhibitor project, cell-based, luminescence, AF-2 mutant SF-1, transactivation. shares compounds with DAX1 inh-1. HEK293 StAR-luciferase, SF-1 AF2 mutant. inhibition, % at 6.8 µM. 2,400 compounds, 78% hits. AID 652136, 2013;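 active means inhibition above the mean of all tested compounds plus 3 SD, cut at about 3% in these data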
LXR ag: LXR agonists, Gal4 luciferase reporter, confirmation, counter-screen for hcDAF-12 agonist project, cell-based, luminescence, HEK293, H. contortus campaign. shares compounds with hcDAF12 agonist. HEK293 Gal4-LXR tk-luc reporter, 24 h; normalized: DMSO 0%, positive control 100%. activation, % at 6.8 µM. 3,400 tested, under 10 active. AID 743027, 2013;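 active means mean percent activation of the reporter above a cutoff set as the average over tested compounds plus their standard deviation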
hcDAF12 ag: H. contortus DAF-12 receptor agonists, confirmation, cell-based, luminescence, HEK293, lit1-tk-luc, triplicate | shares compounds with hcDAF12 agonist | HEK293 hcDAF-12 lit1-tk-luc reporter; % of Δ7-dafachronic acid response | activation, % at 6.8 µM | 3,400 compounds, 61% hits;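 active means mean activation across triplicate tests above the threshold derived from the earlier primary screen, cut at about 5.5% in these data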
hgDAF12 conf: H. glycines DAF-12 receptor agonists, confirmation, cell-based, luminescence, HEK293, GAL4-LBD fusion | 3,300 compounds, 80% hits | activation, % at 6.8 µM | shares compounds with hgDAF12 agonist | HEK293 GAL4-hgDAF12 luciferase reporter, agonist mode; percent of butyrate response;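 active means mean activation over triplicate wells above the hit cutoff derived from the earlier primary screen, cut at about 11% in these data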
LXR ag 2: LXR agonists, Gal4 luciferase reporter, confirmation, counter-screen for hgDAF-12 agonist project, cell-based, luminescence, HEK293, H. glycines campaign | shares compounds with hgDAF12 agonist | 24 h | activation, % at 6.8 µM | 3,300 tested, under 10 active | AID 743051, 2013;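 active means mean activation of the triplicate above a set limit carried over from the primary screen, none filed active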
A number is an active result; . = inactive; / = no result shown.

SMILES | ssDAF12 agonist | hcDAF12 agonist | DAX1 inh-1 | GAA850 FXN act | DAX1 inh-2 | hgDAF12 agonist | DAX1 inh confirm | SF1 AF2mut Luc | hgDAF12 conf | LXR ag 2 | others
O=C(Nc1ccc2c(c1)OCO2)c1cc(Cl)ccn1 | . | . | 6.5 | . | . | 15.7 | 11.7 | 5.3 | 17.0 | .
O=C(OCc1cn(Cc2cccc(C(F)(F)F)c2)nn1)N1CCOCC1 | . | . | . | / | / | . | / | / | / | /
Fc1ccc(-c2cc(-c3nnc4sc(-c5cccs5)nn34)[nH]n2)cc1 | . | . | . | / | / | . | / | / | / | /
O=C(CSc1nnc(-c2cccnc2)o1)Nc1ccccc1F | . | . | 8.4 | . | . | 13.6 | 10.9 | 4.4 | 11.8 | .
Cc1nc(-c2ccccc2)sc1-c1ccn[nH]1 | . | 8.8 | 9.2 | . | . | 14 | 16 | 10 | 17 | . | LXR ag=.;hcDAF12 ag=.
COC(=O)[C@]12C[C@H](CC(=O)N3CCSCC3)C(=O)N(Cc3ccc4c(c3)OCO4)C1=C[C@H](COCc1ccccc1)O[C@@H]2C | . | . | . | / | / | . | / | / | / | /
COc1ccc(C(=O)Nc2nc3ccccc3c(=O)[nH]2)cc1 | 1.1 | 6.9 | 6.3 | . | . | 19 | 14 | 8.8 | 17 | . | LXR ag=.;hcDAF12 ag=.
CCN(CC)C(=O)CC[C@H]1CC[C@]2(CCCN(CC3CC3)C2)O1 | . | . | . | / | / | . | / | / | / | /
Clc1ccccc1-c1nnc(-c2cccs2)o1 | 1.0 | 11 | . | . | 9.4 | 20 | / | / | 24 | . | LXR ag=.;hcDAF12 ag=8.1
Clc1cccc(Cc2c(-c3ccco3)nc3c4ccccc4ccn23)c1 | . | . | . | / | / | . | / | / | / | /
